Each sequence was assayed against TTLL4 (assay: pooled miR-30 sensor sort-seq; sequence = guide strand). Settings: shRNA.
Also: reference of the scale not given here.

For TAGTTTTGACAACAACATCCTT, which sensor-assay potency score (higher = more potent) is on record?
Its sensor-assay potency score (higher = more potent) is -0.466.

With TTTGACAACAACATCCTTTATC as the sequence, how does the sensor-assay potency score (higher = more potent) read?
Its sensor-assay potency score (higher = more potent) is -1.2.

For TGTATCTTCAGTCTCAGCCTGA, which sensor-assay potency score (higher = more potent) is on record?
The sensor-assay potency score (higher = more potent) was 0.277.

TCGCACATACATCTTGAGCAGG was tested. Which sensor-assay potency score (higher = more potent) did it give?
The sensor-assay potency score (higher = more potent) was -1.1.

For TTCTTCTGTATCTTCAGTCTCA, which sensor-assay potency score (higher = more potent) is on record?
Its sensor-assay potency score (higher = more potent) is 0.119.

How did the sensor-assay potency score (higher = more potent) turn out when AGTTTTGACAACAACATCCTTT was run?
Its sensor-assay potency score (higher = more potent) is -0.763.

How did the sensor-assay potency score (higher = more potent) turn out when TTTATTGACACTGTAGTTGGTC was run?
Its sensor-assay potency score (higher = more potent) is 0.947.

How did the sensor-assay potency score (higher = more potent) turn out when TTTTTATTGACACTGTAGTTGG was run?
The sensor-assay potency score (higher = more potent) was -0.76.

How did the sensor-assay potency score (higher = more potent) turn out when TTGAGTATCACGTCATCCTTTG was run?
Its sensor-assay potency score (higher = more potent) is -0.629.

With TTAGCTTCTGATGCTCTCGAAT as the sequence, how does the sensor-assay potency score (higher = more potent) read?
The sensor-assay potency score (higher = more potent) was -0.842.

With TTGATCACAGGTAACGTCTGGG as the sequence, how does the sensor-assay potency score (higher = more potent) read?
The sensor-assay potency score (higher = more potent) was 0.356.

TTGCTAGTCTCTGATTTGCTGA was tested. Which sensor-assay potency score (higher = more potent) did it give?
The sensor-assay potency score (higher = more potent) was -0.807.

These sequences were tested against TTYH3 in the same assay as above. Settings: shRNA.

TAGAATCCCACTGCGATGCCGG was tested. Which sensor-assay potency score (higher = more potent) did it give?
Its sensor-assay potency score (higher = more potent) is -0.487.

With TTGCACGTAGTCCAGATGCAGG as the sequence, how does the sensor-assay potency score (higher = more potent) read?
Its sensor-assay potency score (higher = more potent) is -1.46.

ATGATGACACACCAGGCCGTGC was tested. Which sensor-assay potency score (higher = more potent) did it give?
The sensor-assay potency score (higher = more potent) was -1.46.

For TATTTGGCTCTCATGCTGGAGG, which sensor-assay potency score (higher = more potent) is on record?
Its sensor-assay potency score (higher = more potent) is -0.854.

Which sensor-assay potency score (higher = more potent) does the source give for TTGGCTCTCATGCTGGAGGTGT here?
Its sensor-assay potency score (higher = more potent) is -0.0842.

Which sensor-assay potency score (higher = more potent) does the source give for TTCAGCACCTCCTGGACGCGGA here?
Its sensor-assay potency score (higher = more potent) is -0.58.

Which sensor-assay potency score (higher = more potent) does the source give for TTTTGCTGCCAGGTGTGCGGGA here?
Its sensor-assay potency score (higher = more potent) is -0.687.

For TAGCAGAAGCCGGTCAGCGCTT, which sensor-assay potency score (higher = more potent) is on record?
Its sensor-assay potency score (higher = more potent) is -0.823.

For TAGTCGGTGTCCTCGGGCCGGA, which sensor-assay potency score (higher = more potent) is on record?
The sensor-assay potency score (higher = more potent) was -1.53.

How did the sensor-assay potency score (higher = more potent) turn out when TAGCCCAGCCACCTGTACCAGT was run?
The sensor-assay potency score (higher = more potent) was -1.16.

For TTGCCGTAGAATCCCACTGCGA, which sensor-assay potency score (higher = more potent) is on record?
The sensor-assay potency score (higher = more potent) was -1.44.

Which sensor-assay potency score (higher = more potent) does the source give for AAGCTCAGCCACGACATCCTGC here?
Its sensor-assay potency score (higher = more potent) is -0.514.
